Data taken from PubChem BioAssay.

target: NADPH oxidase 2 (Homo sapiens) (UniProt P04839); assay: NOX2-dependent H2O2 signal modulators, primary screen, NOX inhibitor project, cell-based, HEK293-NOX2, PMA-stimulated, Amplex Red fluorescence (AID 1159); settings: 45 min, higher = more signal, called active from +8 up or from −8 down; note: test concentration not given here
Sequence (P04839 whole entry, looked up): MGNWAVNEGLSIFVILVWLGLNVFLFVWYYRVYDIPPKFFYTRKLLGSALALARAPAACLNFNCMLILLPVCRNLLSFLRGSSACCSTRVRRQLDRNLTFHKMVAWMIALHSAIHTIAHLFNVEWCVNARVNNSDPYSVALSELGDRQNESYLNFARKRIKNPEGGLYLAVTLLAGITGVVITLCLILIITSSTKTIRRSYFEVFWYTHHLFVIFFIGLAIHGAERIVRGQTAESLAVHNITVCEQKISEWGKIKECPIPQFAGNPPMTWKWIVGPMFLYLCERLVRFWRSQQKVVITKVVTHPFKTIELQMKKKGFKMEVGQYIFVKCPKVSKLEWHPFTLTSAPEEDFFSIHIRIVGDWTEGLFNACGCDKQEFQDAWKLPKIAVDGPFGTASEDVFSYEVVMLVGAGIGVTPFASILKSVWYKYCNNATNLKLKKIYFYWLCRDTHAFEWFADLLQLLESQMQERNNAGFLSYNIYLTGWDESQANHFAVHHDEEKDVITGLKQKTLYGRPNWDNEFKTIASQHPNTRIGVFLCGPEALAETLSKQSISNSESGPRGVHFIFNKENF

z-score, inactive:
CC(C)Cc1ccc(CN2CC[C@@H](NC(=O)Nc3ccccc3)C2)cc1 -0.507
COC(=O)[C@@]1(Cc2ccc(F)cc2)[C@H]2c3cc(C(=O)N4CCCC4)n(CCN4CNCC4=O)c3C[C@H]2CN1C(=O)c1ccccc1 0.821
COC(=O)[C@@]1(Cc2ccccc2)[C@@H]2C(=CC(=O)[C@H]2CC(=O)C(=O)N(C)C)CN1C(=O)c1ccccc1 -0.0425
C=CCC(OC(C)=O)[C@@H]1[C@@H](N(Cc2ccc(-c3ccccc3)cc2)C(=O)Cc2ccc(F)cc2)c2cc(OCCCO)ccc2N1C(=O)Cc1ccc(OC)cc1 (stereo not given in full) 0.0982
COc1ccc([Si](C)(C)[C@@H]2[C@@H](CCn3cc([C@H](O)c4ccccc4)nn3)O[C@]3(C(=O)N(Cc4ccc(N5CCC5=O)cc4)c4ccccc43)[C@H]2C)cc1 0.193
C=C(C)[C@@H]1CC=C(C(O)C2C=CC3C(=O)N(c4ccccc4)C(=O)C3N2Nc2ccccc2F)CC1 (stereo not given in full) 0.032
Cc1ccc(S[C@]2(C(=O)O)CC(=O)N(Cc3ccccc3Cl)[C@@H]2c2ccc(CO)cc2I)cc1 3.66
O=C1C2C=CC(C(O)c3ccccc3)N(Nc3ccccc3F)C2C(=O)N1c1ccccc1 (stereo not given) -2.07
[N-]=[N+]=NCc1ccccc1[C@@H]1OC(c2ccc(OCCCO)cc2)=N[C@]1(CCS(=O)(=O)c1ccccc1)C(=O)NCC(O)CO (stereo not given in full) 0.861
COC(=O)c1c(CC[C@@H](CO)NC(=O)N[C@H](Cn2cc(C3(O)CCCCC3)nn2)C(C)C)oc(C(C)=O)c1C(=O)OC -3.25
O=C1C2C=CC(C(O)c3ccc(F)cc3)N(n3cnnc3)C2C(=O)N1Cc1ccccc1 (stereo not given) -3.1
Cc1ccc(S[C@]2(C(=O)NCC(F)(F)F)CC(=O)N(Cc3ccccc3)[C@@H]2c2ccc(CO)cc2I)cc1 1.22
C=C(/C(=C/C[C@H](OC(C)=O)c1ccccc1OCCO)c1cc(C(=O)OC)ccc1OC)C(C)C 0.137
CC(C)N1C(=O)C[C@@](C(=O)NCCCN(C)C)(c2ccc([N+](=O)[O-])cc2)[C@H]1c1ccc(CO)cc1 0.778
COCCOC(=O)N1C(=O)[C@@]2(c3cc(C#Cc4ccc(OC)cc4)ccc31)[C@H](c1ccccc1OCCO)N1[C@H](c3ccccc3)[C@H](c3ccccc3)OC(=O)[C@H]1[C@@H]2C(=O)N1CCCCCCC1 -0.126
O=C1NC(=O)C2C1C=CC(C(O)c1cccc3ccccc13)N2Nc1ccc(Cl)cc1Cl (stereo not given) -1.37
C=CCNC(=O)[C@H]1[C@@H]2C(=O)O[C@@H](c3ccccc3)[C@@H](c3ccccc3)N2[C@@H](c2ccc(O)cc2)[C@]12C(=O)Nc1ccc(C#CC3(O)CCCCCC3)cc12 1.71
CCCC[C@@H]1C[C@H]1[C@@H](NC(=O)c1ccccc1)c1ccc(C(F)(F)F)cc1 -0.3
NC(=O)N1C(=O)C2C(C1=O)C1C=C(CCCO)C2C(c2cccs2)N1Cc1cccc(OC(F)(F)F)c1 (stereo not given) 2.15
CCCC[C@@H]1C[C@H]1[C@@H](NC(=O)c1cccs1)c1ccc(C(F)(F)F)cc1 -0.934
C=C(/C(=C/C[C@@H](OC(C)=O)c1cccc(OCCO)c1)c1cc(C(=O)OC)ccc1OC)C(C)C -2.08
CC(C)(C)OC(=O)CC[C@]1(C(=O)NCC(O)CO)N=C(c2ccc(OCCCO)cc2)O[C@H]1c1ccccc1 (stereo not given in full) 0.246
CC(C)(C)N1CC=CC23O[C@@H]4C=CCCOC(=O)C4[C@H]2C(=O)N(CCO)[C@@H]3C1=O (stereo not given in full) 1.31
COc1ccccc1CN1C(=O)c2ccccc2[C@](Cc2ccccc2I)(C(=O)NCC(F)(F)F)[C@@H]1c1ccc(CO)cc1 1.71
CCOC(=O)C[C@H]1[C@H](OC(=O)c2ccccc2-c2ccccc2)[C@@H](NC(=O)C2CCCCC2)c2cc(OCCCO)ccc2N1C(=O)Cc1ccc(OC)cc1 0.0588
COC(=O)CCCCCCC(=O)Nc1ccc(NC(=O)CCCC[P+](c2ccccc2)(c2ccccc2)c2ccccc2)cc1 -0.765
CN1C(=O)C2C=CC(C(O)COCc3ccccc3)N(N(c3ccccc3)c3ccccc3)C2C1=O (stereo not given) 1.58
O=C1O[C@H](c2ccccc2)[C@H](c2ccccc2)N2[C@H]1[C@@H](C(=O)O)[C@]1(C(=O)Nc3ccc(C#CC4=CCCCC4)cc31)[C@H]2c1ccc(O)cc1 1.62
CCOc1cc(C(O)C2C=CC3C(=O)N(c4ccccc4)C(=O)C3N2Nc2ccc(C#N)cc2)ccc1O (stereo not given) -2.87
Cc1cc(C)cc(N2C(=O)CSC2c2cccc([N+](=O)[O-])c2)c1 (stereo not given) -1.02
COCCOC(=O)N1C(=O)[C@@]2(c3cc(C#CC4(O)CCCCCC4)ccc31)[C@H](c1ccc(O)cc1)N1[C@H](c3ccccc3)[C@H](c3ccccc3)OC(=O)[C@H]1[C@@H]2C(=O)NC[C@H](O)c1ccccc1 1.97
C=CCN1C(=O)[C@@]2(CCS(=O)(=O)c3ccccc3)N=C(c3ccc(OCCCO)cc3)O[C@H]2c2ccccc21 -1.42
CCOC(=O)C[C@H]1[C@H](OC(=O)c2cc3ccccc3oc2=O)[C@@H](NC(=O)c2ccc(-c3ccccc3)cc2)c2cc(OCCCO)ccc2N1C(=O)c1ccccc1 -1.47
CCCCO[C@H]1C[C@H]2C(I)=C[C@@H]1C(=O)[C@]21CO1 0.0778
[N-]=[N+]=NCc1ccccc1[C@H]1OC(c2ccc(OCCCO)cc2)=N[C@@]1(CCS(=O)(=O)c1ccccc1)C(=O)N1CCCCC1 0.0197
